The source of these data is PubChem BioAssay (NCI).

Experiment in all cases: NCI-60 one-dose screen, 48 h (100 = growth as untreated, 0 = no growth, -100 = all killed)
For one assay, the system named is NCI-H322M lung. Conditions: 10 µM unless noted.
The next assay relates to HOP-92 NSCLC. Conditions: 10 µM unless noted.
The subject of the next assay is NCI-H522 lung. The following applies: 10 µM unless noted.
A further assay relates to COLO 205 colon. The following applies: 10 µM.
Another assay deals with K-562 leukemia. Conditions: 10 µM unless noted.
The subject of another assay is U251 CNS. Conditions: 10 µM unless noted.
The next assay has as its system LOX IMVI melanoma. Conditions: 10 µM unless noted.
For the next assay, the system named is EKVX NSCLC. Conditions: 10 µM unless noted.
A further assay concerns TK-10 renal. The following applies: 10 µM unless noted.
The subject of a further assay is CAKI-1 renal. The following applies: 10 µM unless noted.
The next assay relates to CCRF-CEM leukemia. The following applies: 10 µM unless noted.
A further assay relates to MOLT-4 leukemia. The following applies: 10 µM.
A further assay deals with SK-OV-3 ovarian. The following applies: 10 µM unless noted.
Another assay has as its system IGROV1 ovarian. Conditions: 10 µM.
The subject of another assay is HS 578T breast. Conditions: 10 µM unless noted.
The test system of a further assay is BT-549 breast. Conditions: 10 µM.
The subject of the next assay is HCT-116 colon. The following applies: 10 µM unless noted.
In another assay the test system is SR leukemia. Conditions: 10 µM.
A further assay relates to SW-620 colon. The following applies: 10 µM unless noted.

This is part of a sample that, as a whole, favours compounds with a hit. Of some 83,000 tested, about 20% had one in any assay.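 Percent growth is the endpoint: 0 to 100 indicates growth inhibition (40 means 60% inhibition), 0 means no net growth, and negative values indicate cell death.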 Unmarked numbers belong to inactive results. Activity calls are given as the source filed them. The calls were made as follows: active = growth percent below 10; inactive = the rest.

`CC1CC=CCC12C(=O)NC(=S)NC2=O` (stereo not given): the growth was 118% in the assay with NCI-H322M lung; 105% in the assay on HOP-92 NSCLC; 101% in the assay with NCI-H522 lung; 122% in the assay with COLO 205 colon; 94.2% in the assay on K-562 leukemia; 94.9% with U251 CNS. The growth was 106% with LOX IMVI melanoma; 95.9% in the assay on EKVX NSCLC; 103% with TK-10 renal; 96.6% in the assay with CAKI-1 renal; 82.6% in the assay on CCRF-CEM leukemia; 109% with MOLT-4 leukemia. For the same compound, the growth in the assay on SK-OV-3 ovarian was 104%; in the assay with IGROV1 ovarian, 117%; in the assay on HS 578T breast it was 102%; in the assay on BT-549 breast, 110%; in the assay with HCT-116 colon, 108%.
Turning to `CC(=O)[O][Hg][CH2]C1(C)COC(C)([CH2][Hg][O]C(C)=O)CO1` (stereo not given), the growth with NCI-H522 lung was -58.9% (active); with COLO 205 colon, -77.4% (active); in the assay on K-562 leukemia, -30.8% (active); with U251 CNS, -96.2% (active); in the assay on LOX IMVI melanoma it was -98.4% (active); with EKVX NSCLC it was 57.9%. In addition, the growth in the assay on CAKI-1 renal is -100% (active); in the assay on CCRF-CEM leukemia, -65.3% (active); with MOLT-4 leukemia it was -19.9% (active); in the assay with SR leukemia, 9.98% (active); with IGROV1 ovarian, -81% (active); in the assay with HS 578T breast it was 84.3%. Further, the growth is -100% (active) in the assay with BT-549 breast, -92.3% (active) in the assay on SW-620 colon and -86.2% (active) with HCT-116 colon.
With `N#Cc1ncc(/N=C/c2ccc(N(CCCl)CCCl)cc2)s1`, the growth was 78.5% with HOP-92 NSCLC; 99.4% in the assay with COLO 205 colon; 37.6% with K-562 leukemia; 80.5% in the assay with U251 CNS; 61.3% in the assay on LOX IMVI melanoma; 91.2% in the assay with EKVX NSCLC. The growth was 7.36% (active) in the assay on CAKI-1 renal; 56.2% in the assay on CCRF-CEM leukemia; 42.7% with MOLT-4 leukemia; 12.7% in the assay with SR leukemia; 90% with IGROV1 ovarian; 90.4% with HS 578T breast. For the same compound, the figures for the growth in the assay with BT-549 breast, with SW-620 colon and in the assay with HCT-116 colon were 66%, 79.4% and 71.6%, respectively.
With `COc1cc[c]([Hg][Cl])cc1`, the growth with HOP-92 NSCLC was 90.1%; in the assay on NCI-H522 lung, -73.8% (active); in the assay with K-562 leukemia it was 17%; in the assay with U251 CNS, -26% (active); in the assay with LOX IMVI melanoma, -84.2% (active); in the assay on EKVX NSCLC it was 76.3%. In addition, the growth with CAKI-1 renal was 78.6%; in the assay with CCRF-CEM leukemia, -20.8% (active); in the assay on MOLT-4 leukemia, -7.01% (active); with SR leukemia, -10.3% (active); in the assay on SK-OV-3 ovarian, 120%; in the assay on IGROV1 ovarian, 15.1%. Also, the growth in the assay with HS 578T breast is 30.5%; in the assay on BT-549 breast it was 45.5%; in the assay with SW-620 colon it was 18.9%; with HCT-116 colon, 48.4%.
Regarding `NC(=O)C(Br)CBr` (stereo not given), the growth with HOP-92 NSCLC is -83.7% (active); in the assay with NCI-H522 lung it was -81.7% (active); with COLO 205 colon, -83.4% (active); in the assay on K-562 leukemia, -50.1% (active); in the assay with U251 CNS, 26.9%; with LOX IMVI melanoma, 3.13% (active). Also, the growth is -73.1% (active) in the assay on EKVX NSCLC; -12.1% (active) in the assay on CCRF-CEM leukemia; -62.1% (active) with MOLT-4 leukemia; 80% with SK-OV-3 ovarian; 51.1% in the assay on HS 578T breast; -59.3% (active) with SW-620 colon.
For the compound `Nc1ncnc2c1c(C(=O)NO)cn2C1OC(CO)C(O)C1O` (stereo not given), the growth with HOP-92 NSCLC was -37% (active); with NCI-H522 lung, -51.1% (active); in the assay on COLO 205 colon it was -36.1% (active); in the assay on K-562 leukemia it was -3.31% (active); in the assay on U251 CNS it was 11.9%; with LOX IMVI melanoma, -5.18% (active). For the same compound, the growth is 6.87% (active) with EKVX NSCLC; -23.1% (active) in the assay with CAKI-1 renal; -17.6% (active) in the assay on CCRF-CEM leukemia; -32.9% (active) in the assay with MOLT-4 leukemia; -7.79% (active) in the assay with SR leukemia; -71.1% (active) in the assay on IGROV1 ovarian. Moreover, the growth was -7.9% (active) with HS 578T breast, -0.861% (active) in the assay on BT-549 breast, -3.16% (active) in the assay on SW-620 colon and 7.69% (active) in the assay with HCT-116 colon.
Regarding `O1[As]2O[As]3O[As]1O[As](O2)O3`, the growth in the assay on HOP-92 NSCLC was -24.4% (active); in the assay with NCI-H522 lung, -63.4% (active); with U251 CNS, -69.2% (active); with LOX IMVI melanoma it was 0.399% (active); in the assay on EKVX NSCLC, 5.14% (active); in the assay on CAKI-1 renal it was -20.2% (active). Further, the growth with CCRF-CEM leukemia was 13.1%; in the assay with IGROV1 ovarian, 14.6%; in the assay on BT-549 breast, -12.1% (active); in the assay with SW-620 colon, 4.74% (active); in the assay on HCT-116 colon, -10.3% (active).
Turning to `CC1=C(SCCC(=O)OCC(=O)NCCC[Te]c2ccccc2)C(=O)c2ccccc2C1=O`, the growth with NCI-H522 lung is -6.75% (active); in the assay on COLO 205 colon, 47.6%; in the assay on K-562 leukemia, 10.2%; in the assay on U251 CNS, -5.81% (active); with LOX IMVI melanoma, -12.6% (active); in the assay with EKVX NSCLC, -3.84% (active). Moreover, the growth with TK-10 renal is 18.9%; with CCRF-CEM leukemia it was 2.25% (active); with MOLT-4 leukemia, 0.655% (active); in the assay on SK-OV-3 ovarian it was -36.8% (active); in the assay with IGROV1 ovarian it was -35.5% (active); in the assay with HS 578T breast it was -16.9% (active). Further, the growth was -6.68% (active) in the assay on BT-549 breast, 22.1% in the assay with SW-620 colon and -12.9% (active) in the assay on HCT-116 colon.
In the case of `COC(=O)C1CC2c3ccccc3C1c1ccccc12` (stereo not given), the growth in the assay on COLO 205 colon is 99.8%; in the assay with K-562 leukemia, 102%; in the assay on U251 CNS, 101%; with LOX IMVI melanoma it was 94.7%; in the assay on TK-10 renal it was 107%; in the assay with CAKI-1 renal it was 76.5%. Besides, the growth was 83.4% in the assay on CCRF-CEM leukemia; 97.3% with MOLT-4 leukemia; 93.9% with SR leukemia; 99.1% in the assay with SK-OV-3 ovarian; 96.6% with IGROV1 ovarian; 120% in the assay with BT-549 breast. Further, the growth in the assay on SW-620 colon and in the assay on HCT-116 colon was 106% in each case.
As for `CC(/C=N/N=C(N)N)=N\N=C(N)N`, the growth with NCI-H522 lung was 61.5%; in the assay on COLO 205 colon, 55.4%; with K-562 leukemia it was 56.1%; with U251 CNS, 77.8%; in the assay with TK-10 renal, 62%; with CAKI-1 renal it was 57.7%. Also, the growth in the assay on CCRF-CEM leukemia is 53%; in the assay on MOLT-4 leukemia it was 98.6%; in the assay on SR leukemia it was 70.1%; with SK-OV-3 ovarian, 84.9%; with HS 578T breast, 69.3%; with SW-620 colon it was 70.6%. Moreover, the growth with HCT-116 colon is 49%.
In the case of `C[C@]12CC[C@@H]3c4ccc(OC(=O)Cc5ccc(N(CCCl)CCCl)cc5)cc4CC[C@H]3[C@@H]1CC[C@@H]2OC(=O)Cc1ccc(N(CCCl)CCCl)cc1`, the growth in the assay on NCI-H522 lung is 134%; in the assay with COLO 205 colon it was 104%; with K-562 leukemia it was 106%; with U251 CNS it was 107%; with TK-10 renal, 120%; in the assay on CAKI-1 renal it was 101%. Besides, the growth in the assay with CCRF-CEM leukemia was 136%; in the assay on SR leukemia it was 106%; with SK-OV-3 ovarian, 126%; in the assay on HS 578T breast, 120%; with SW-620 colon, 103%.
